Data: ChEMBL document CHEMBL3988442, “University of Dundee, Small-Polar-MMV Screening Library” (2021)
The whole screen tested about 48,000 compounds, of which about 13,000 (27%) showed an effect of 50% or more. Some of the results follow.

Tested on: Wolbachia pipientis
Experiment: Anti-Wolbachia Cell-Based Screen
Assay type: functional
Parameters: scale not given: in the data most compounds retested in dose-response had high values
Conditions: 5 µM

SMILES | Percent Effect [%]
CC(=O)N1CCCC(c2nccnc2-c2ccc(CO)cc2)C1 (centres undefined) | 179.5
Cn1nc(Cn2ccnc2)c2c1CN(C(=O)c1ccoc1)C2.O=C(O)C(F)(F)F | -63.76
OCC(O)CSCc1nnc(-c2cccc(F)c2)o1 (centres undefined) | 6.518
CCc1nc(N)nc(NCCC(=O)NC2CCCCC2)c1C | 10.22
Cc1ccc(C(=O)N2CCc3c(CNc4ncccn4)cncc3C2)o1.Cl | 96.21
CS(=O)(=O)NCC1CCCN(c2ccc(C(F)(F)F)cn2)C1 (centres undefined) | 7.899
CCC(C)N1CCc2c(C(=O)N3CCOCC3)n[nH]c2C1 (centres undefined) | -26.93
CN(C)C(=O)[C@@H]1CCO[C@@H]2CCN(Cc3ccccc3)C[C@@H]21.O=C(O)C(F)(F)F | -6.959
CC(C)N(C)Cc1cnc2n1CCN(Cc1cccc(F)c1)C2.O=C(O)C(F)(F)F.O=C(O)C(F)(F)F | 118.2
O=C(c1c2c(N3CCCC3)ncnc2n2ccccc12)N1CCOCC1 | -6.579
Cc1n[nH]c(SCC(=O)NC(c2ccncc2)C(C)C)n1 (centres undefined) | 1.831
CC1CN(c2ncnc3sccc23)CCN1c1nccs1 (centres undefined) | 102.8
CC(C#N)CNC(=O)Nc1ccc(-c2cc[nH]n2)cc1 (centres undefined) | -10.22
O=C(CNC1(CCO)CCOCC1)Nc1ccc(F)cc1F | 0.1585
OCC1CCCN1c1cc(NCc2cccs2)ncn1 (centres undefined) | 94.03
Cc1nc(C2(NCc3ccc(C#N)cc3F)CCCC2)no1 | 14.6
CCc1noc(CN(CC(=O)N2CCCCC2)c2cccc(C)c2)n1 | 13.21

SMILES | Percent Effect [%]
CC1(C)CN(S(=O)(=O)N2CCCC2)CC1c1ccccc1 (centres undefined) | -16.61
CC(SCC(=O)NCCC#N)c1ccc(Cl)cc1 (centres undefined) | 5.18
N#Cc1cc(F)ccc1Cn1cncn1 | 9.511
COc1c(CNCc2ccnc(N3CCCC3)c2)c(C)nn1C | 5.629
c1ccc(COC[C@@H]2CC[C@H]3[C@H](CCN3c3ncccn3)O2)nc1 | -9.448
Cc1cnc(N2C[C@H]3C[C@H](C(=O)N(C)C)[C@@H](C2)O3)nc1 | -7.121
Cc1cc(CS(=O)(=O)NC2CCCCC2)on1 | 4.481
Cc1c(Cl)cc(C(=O)N(CCO)Cc2nccn2C)cc1Cl | -0.9396
CN1CCCN(C(=O)c2nnn(-c3ccc(C(F)(F)F)cc3)n2)CC1 | 20.55
CCN1CCOCC2(CCCN(C(=O)c3cccc(O)c3)C2)C1 (centres undefined) | 105.1
COCCCn1cnnc1C(C)NC(=O)c1[nH]c2ccc(C)cc2c1C (centres undefined) | 21.75
COc1ccc(N(c2ccccc2)c2ccc(C(=O)O)s2)cc1 | 119.4
Cc1nn(-c2ccc(F)cc2)c2[nH]nc(N)c12 | 1.976
CC(c1nc(C2CC2)no1)N1CCC(NS(=O)(=O)c2cccs2)CC1 (centres undefined) | 7.931
Cn1cccc1C(O)CNS(=O)(=O)c1ccccc1Br (centres undefined) | 6.296
C[C@@H](CO)Nc1cc(-c2cn[nH]c2)ncn1 | 112.5
CCn1cc(C(=O)Nc2ccc(C)cc2C(=O)OC)cn1 | -8.405
